The panel holds about 83,000 compounds, 20% with a hit somewhere; the sample as a whole holds those more often.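 Testing used 96-well plates and a 48-hour single-concentration exposure. Example: -40 means 40% of the starting cells died.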 The source made the active and inactive calls. Rule for the calls: active = growth percent below 10; inactive = the rest.
Assays:
Experiment in all cases: NCI-60 one-dose screen, 48 h (100 = growth as untreated, 0 = no growth, -100 = all killed)
Settings in all cases: 10 µM
DU-145 prostate = tested on: DU-145 prostate
K-562 leukemia = tested on: K-562 leukemia
MALME-3M melanoma = tested on: MALME-3M melanoma
MDA-MB-231 breast = tested on: MDA-MB-231 breast
RXF 393 renal = tested on: RXF 393 renal
SF-268 CNS = tested on: SF-268 CNS
SF-295 CNS = tested on: SF-295 CNS
SF-539 CNS = tested on: SF-539 CNS
UACC-257 melanoma = tested on: UACC-257 melanoma
M14 melanoma = tested on: M14 melanoma

Measured: growth

C#C[C@]1(O)CC[C@H]2[C@@H]3CC[C@H]4CC(F)(F)CC[C@]4(C)[C@H]3CC[C@@]21C
inactive: DU-145 prostate 61.2% | K-562 leukemia 76.2% | MALME-3M melanoma 88% | MDA-MB-231 breast 101% | RXF 393 renal 86.4% | SF-268 CNS 92.9% | SF-295 CNS 69.1% | SF-539 CNS 54.6% | UACC-257 melanoma 78.3% | M14 melanoma 80.4%

CCOCC[P+](c1ccccc1)(c1ccccc1)c1ccccc1
inactive: DU-145 prostate 59.8% | K-562 leukemia 20% | MALME-3M melanoma 61.1% | MDA-MB-231 breast 63.5% | RXF 393 renal 79.2% | SF-268 CNS 61.9% | SF-295 CNS 39% | SF-539 CNS 56.2% | UACC-257 melanoma 14% | M14 melanoma 60.8%

O=S(=O)(NC1c2ccccc2Oc2ccccc21)c1ccccc1
inactive: DU-145 prostate 112% | K-562 leukemia 91.3% | MALME-3M melanoma 97.8% | MDA-MB-231 breast 100% | RXF 393 renal 86.6% | SF-268 CNS 98.9% | SF-295 CNS 97.8% | SF-539 CNS 93.7% | UACC-257 melanoma 98.2% | M14 melanoma 98.7%

COc1cccc(C(=O)NNc2nc(N3CCN(C4CCCCC4)CC3)nc(N3CCN(C(c4ccccc4)c4ccccc4)CC3)n2)c1
active: MALME-3M melanoma 9.41%
inactive: DU-145 prostate 87.5% | K-562 leukemia 11.5% | MDA-MB-231 breast 57.2% | RXF 393 renal 64.7% | SF-268 CNS 51.1% | SF-295 CNS 77.3% | SF-539 CNS 61.7% | UACC-257 melanoma 23.1% | M14 melanoma 42.5%

COC(=O)c1c(C)nc(Nc2nc3ccccc3s2)nc1-c1ccc(Cl)cc1Cl
inactive: DU-145 prostate 113% | K-562 leukemia 91.2% | MALME-3M melanoma 97.1% | MDA-MB-231 breast 99.1% | RXF 393 renal 107% | SF-268 CNS 101% | SF-295 CNS 93.3% | SF-539 CNS 103% | UACC-257 melanoma 111% | M14 melanoma 101%

Nc1c(CNCc2nnn(Cc3ccccc3)c2N)nnn1Cc1ccccc1
inactive: DU-145 prostate 107% | K-562 leukemia 93.6% | MALME-3M melanoma 79.9% | MDA-MB-231 breast 108% | RXF 393 renal 99.7% | SF-268 CNS 103% | SF-295 CNS 101% | SF-539 CNS 95.6% | UACC-257 melanoma 103% | M14 melanoma 98.5%

O=C(Nc1ccc(CN2CCOCC2)cc1)c1ccc(-c2cc(Cl)ccc2Cl)o1
inactive: DU-145 prostate 75.4% | RXF 393 renal 38.4% | SF-268 CNS 57.8% | SF-295 CNS 57.6% | SF-539 CNS 88.3% | UACC-257 melanoma 49.4%
active: K-562 leukemia -23.7% | MALME-3M melanoma -53.4% | MDA-MB-231 breast 9.54% | M14 melanoma -44.2%

CCc1nn2c(-c3cc(OC)c(OC)c(OC)c3)c(-c3cc(OC)c(OC)c(OC)c3)nc2s1
inactive: DU-145 prostate 88.1% | K-562 leukemia 85.7% | MALME-3M melanoma 47.5% | MDA-MB-231 breast 58.9% | RXF 393 renal 38.8% | SF-268 CNS 45.9% | SF-295 CNS 61.4% | SF-539 CNS 59.6% | UACC-257 melanoma 108% | M14 melanoma 89.5%

COC(=O)[C@]12CC[C@@H](C)[C@H](C)[C@@H]1C1=CC[C@@H]3[C@@]4(C)CC(=O)[C@H](O)[C@@]5(C)COC(=C45)C[C@@]3(C)[C@]1(C)CC2
active: DU-145 prostate -85.7% | K-562 leukemia -24.9% | MALME-3M melanoma -75.7% | MDA-MB-231 breast -72.5% | RXF 393 renal -87.6% | SF-268 CNS -67.2% | SF-295 CNS -77.8% | SF-539 CNS -52.1% | UACC-257 melanoma -75.1% | M14 melanoma -66.3%

O=c1ccc2nc(-c3ccccc3)nn(-c3ccccc3)c-2c1
active: DU-145 prostate -95.4% | K-562 leukemia -39% | MALME-3M melanoma -92.5% | RXF 393 renal -92.8% | UACC-257 melanoma -97.3%
inactive: MDA-MB-231 breast 76.3% | SF-268 CNS 70.5% | SF-295 CNS 23.9% | SF-539 CNS 105% | M14 melanoma 51.2%

CCOC(=O)c1ccc(N(C=O)CCC(=O)CCl)cc1
active: DU-145 prostate -25.8% | K-562 leukemia 4.03% | MDA-MB-231 breast -16.5% | RXF 393 renal -37.7% | SF-268 CNS 6.04% | SF-295 CNS -16.1% | SF-539 CNS -31.2% | M14 melanoma -5.18%
inactive: MALME-3M melanoma 45.1% | UACC-257 melanoma 39%

COc1ccc(C2C=C(c3ccc(Cl)c(Cl)c3)N=C3SC(C)=CN32)cc1OC (stereo not given)
inactive: DU-145 prostate 83.6% | K-562 leukemia 59.5% | MALME-3M melanoma 87.3% | MDA-MB-231 breast 46.1% | RXF 393 renal 66.4% | SF-268 CNS 63.2% | SF-295 CNS 42.5% | SF-539 CNS 90.7% | UACC-257 melanoma 79.7% | M14 melanoma 71%

COc1cc(C2=Nc3c/c(=C\c4c(O)[nH]c5ccc(Cl)cc45)ccc3=N2)cc(OC)c1OC
inactive: K-562 leukemia 17.3% | SF-295 CNS 83.3%
active: DU-145 prostate 4.46% | MALME-3M melanoma -51.8% | MDA-MB-231 breast 2.35% | RXF 393 renal 1.13% | SF-268 CNS -51.5% | SF-539 CNS -52.4% | UACC-257 melanoma -77% | M14 melanoma -21.6%
